Laboratory results as given in publication PMC7819943, “Rice protein-binding microarrays: a tool to detect cis-acting elements near promoter regions in rice”.
The full ranking holds about 35,000 sequences; the median of “fluorescence intensity (a.u.)” is about 10,000, and the highest 2% start at about 52,000. This excerpt belongs to a sample that is enriched for the highest values.

Target: T1, OsWOX13 (Oryza sativa, UniProt Q5QMM3 1-267)
T1 sequence: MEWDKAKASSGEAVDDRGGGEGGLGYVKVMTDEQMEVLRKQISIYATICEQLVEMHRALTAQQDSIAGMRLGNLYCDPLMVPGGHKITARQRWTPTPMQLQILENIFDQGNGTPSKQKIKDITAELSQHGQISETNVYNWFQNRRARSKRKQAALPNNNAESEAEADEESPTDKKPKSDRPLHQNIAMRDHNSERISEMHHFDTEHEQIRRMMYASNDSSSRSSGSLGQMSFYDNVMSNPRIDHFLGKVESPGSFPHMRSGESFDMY
Experiment: protein-binding microarray (RPBM); PBS, 2% BSA, 51.3 ng/ul salmon testes DNA, 50 uM zinc acetate, 200 nM TF, 25 C, 1 h; high values mean tight binding
Details: protein: recombinant; tags: N-terminal polyhistidine and DsRed monomer fusion (pET32a); label: CyDye5-dUTP incorporated in the synthesized complementary strand; 3' TTTTT single-stranded linker to array surface; dsDNA, one strand shown
In short: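 An Axon 4000B scanner gave the binding signal as per-feature fluorescence intensity in arbitrary units. This followed washing of a custom Agilent array that had been incubated for 1 h at 25 °C with 200 nM protein in PBS, 2% BSA, salmon testes DNA and 50 µM zinc acetate. The proteins were transcription factors fused at the N-terminus to polyhistidine and DsRed, expressed in E. coli BL21-CodonPlus and purified on Ni–NTA.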

Sequence | binding signal
CCAATCCACAACATAACCATCAATCATTCATTGACGCAAGCGGAGTCACCTAGTGCAG | 4680 fluorescence intensity (a.u.)
TCACAATAGATAATTTATTCACTGAAAATTTTAGTTTTGGCGGAGTCACCTAGTGCAG | 11100 fluorescence intensity (a.u.)
GGTGGATGAGAATGGATTGAATGAAAACAACAACATATTACGGAGTCACCTAGTGCAG | 7970 fluorescence intensity (a.u.)
TCTGATGAACACATTGAGAAAGCAGATGAAGTTGCAGTGTCGGAGTCACCTAGTGCAG | 5120 fluorescence intensity (a.u.)
CACTTAATCATATTCATCATATTCAAACGGGACCTAAGGGCGGAGTCACCTAGTGCAG | 8880 fluorescence intensity (a.u.)
TGTTGACAAAATTAGCTGTTGCAACGCATACAGACTTCAACGGAGTCACCTAGTGCAG | 7410 fluorescence intensity (a.u.)
CCAGTCAAGGGAACAGATTGACCAATCGTTCACACCAGTGCGGAGTCACCTAGTGCAG | 18400 fluorescence intensity (a.u.)
AACCATGTTTGACTCAACATAATTAGTGCGACAAACCGCACGGAGTCACCTAGTGCAG | 4590 fluorescence intensity (a.u.)
ACAAATTGGTCACTGGCTGAATAGTTTCTACATCAGTTAACGGAGTCACCTAGTGCAG | 6570 fluorescence intensity (a.u.)
CTGATTGATTTAGCGGCTCAACATATATACCAAGGCGGCGCGGAGTCACCTAGTGCAG | 61100 fluorescence intensity (a.u.)
GCTGTTTGATCCATAATTTATCCGCGCGTCGTCACTCCGACGGAGTCACCTAGTGCAG | 5840 fluorescence intensity (a.u.)
TTCGAAAATTACCTGTAACCTTCCATCCATCACACACACACGGAGTCACCTAGTGCAG | 3500 fluorescence intensity (a.u.)
AAGACTAAAGGCTCAATTGATTGGACGGGAGATATGAAAACGGAGTCACCTAGTGCAG | 9490 fluorescence intensity (a.u.)
TAACTAATTATTAATTGTTTTCCTATCATTTGATTCATTGCGGAGTCACCTAGTGCAG | 53200 fluorescence intensity (a.u.)
AAGATACGTGATTGAAATCATTCCATTATGGACGACATTGCGGAGTCACCTAGTGCAG | 54000 fluorescence intensity (a.u.)
ATGATAGATTAAATCAAATTATCATGTTATGGGTATAGCCCGGAGTCACCTAGTGCAG | 53200 fluorescence intensity (a.u.)
TCTTTGTCAATCTTGTTTGGTTGCTCAAATCTTTTGGTGGCGGAGTCACCTAGTGCAG | 7260 fluorescence intensity (a.u.)
AAGTAATTTAGTCAACTCTAAAAGTAACTATGTGTGTGTGCGGAGTCACCTAGTGCAG | 17300 fluorescence intensity (a.u.)
TCCTAATTAATGTTAGAAATTTTCCTAATTAATGCTAGAACGGAGTCACCTAGTGCAG | 28600 fluorescence intensity (a.u.)
TCCTTGCTAACAAATCAACCAATTTGTCCATTCCCTATGTCGGAGTCACCTAGTGCAG | 3440 fluorescence intensity (a.u.)
TAAACTCCAAGTTGATTATCCAACGAATCGTAGCCTCGAGCGGAGTCACCTAGTGCAG | 5690 fluorescence intensity (a.u.)

Sequence | binding signal
TTGTAAAATTATATTTATTTAAGATGAAGGGAGTACTATCCGGAGTCACCTAGTGCAG | 4920 fluorescence intensity (a.u.)
TAAAACTTATTTCTTGATAGATCAATCCCAGATTACAATGCGGAGTCACCTAGTGCAG | 8210 fluorescence intensity (a.u.)
TATGAGATATCATTTAATTATATAATAAATATAATGATGTCGGAGTCACCTAGTGCAG | 4610 fluorescence intensity (a.u.)
GGACAGATTAACTATCACTTAATTTCAGGTTTCCATGTATCGGAGTCACCTAGTGCAG | 22700 fluorescence intensity (a.u.)
CTTTAATTACCACCCGATCTCACCAACAAGCGGGGCAGCTCGGAGTCACCTAGTGCAG | 20400 fluorescence intensity (a.u.)
GGCTATTAGATTGGTTATAAATGAATTGGAGCCAATAGTGCGGAGTCACCTAGTGCAG | 39100 fluorescence intensity (a.u.)
GGCGTTAATCACGTGATGGGCATGGATAGTGATTTAGATTCGGAGTCACCTAGTGCAG | 13900 fluorescence intensity (a.u.)
GTGCAATTTAACTCCATAAATTACTTTCAGAAATGTGCAGCGGAGTCACCTAGTGCAG | 11300 fluorescence intensity (a.u.)
GATAATGGCCCTTAAATTGATTGCAACTCACGGTGATACACGGAGTCACCTAGTGCAG | 44800 fluorescence intensity (a.u.)
GTTAGATTAGATTGGTACCTCATGTTACCTCGTACCTCATCGGAGTCACCTAGTGCAG | 55700 fluorescence intensity (a.u.)
AGAGATCGATCGATTAATTAGCAACAAGCCAACGACAAGCCGGAGTCACCTAGTGCAG | 4950 fluorescence intensity (a.u.)
ACAATGATTGGGTCTTAAGATTTTCTTTAATTATTCGACGCGGAGTCACCTAGTGCAG | 58300 fluorescence intensity (a.u.)
GATATGAGTGACTAATTGACTTTGTGTTGATTTCGAGCAGCGGAGTCACCTAGTGCAG | 34600 fluorescence intensity (a.u.)
CTTTGACAGACAGATATCCATTCATACGTGCACAGGCGACCGGAGTCACCTAGTGCAG | 55300 fluorescence intensity (a.u.)
GAAATAATTAATTAATTTAATTAATTGATTGACACAAGTACGGAGTCACCTAGTGCAG | 65000 fluorescence intensity (a.u.)
CAGTTTAATTGCTCCTCGGATGGATCTGGTATAGTTCTGCCGGAGTCACCTAGTGCAG | 20700 fluorescence intensity (a.u.)
TTACTAGATTTATCATTAAACATACTATCATAATATGCAACGGAGTCACCTAGTGCAG | 6040 fluorescence intensity (a.u.)
TCTCATACAATCAACAACCTTAAACACATCAGCTCTAGTACGGAGTCACCTAGTGCAG | 4160 fluorescence intensity (a.u.)
AGATCTGATTGATATTGATCCATCGCCGATCGATTGATCACGGAGTCACCTAGTGCAG | 53800 fluorescence intensity (a.u.)
GAATTAAATGATGTGTGAATAATGGATGGCTAGGATGCAACGGAGTCACCTAGTGCAG | 9780 fluorescence intensity (a.u.)
GAGCTATTAGATTGGCTATAGATAAATTAGAGCTAGTAGTCGGAGTCACCTAGTGCAG | 31600 fluorescence intensity (a.u.)
